# Hit rate of the full screen: of about 47,000 compounds, about 1,400 (3%) were called active. No stated cut-off is given here; in the data, active means inhibition above about 30%; inactive means the rest. Shown is part of a subset that was picked to be rich in actives.
# Target: Ubiquitin carboxyl-terminal hydrolase 28 (Homo sapiens) (UniProt Q96RU2)
# Assay: inhibitors of human USP28 deubiquitinase (AID 1645857)
# Conditions: purified USP28, Ub-rhodamine cleavage fluorescence, 30 min; at 25 µM; hits give high values
# Sequence of Ubiquitin carboxyl-terminal hydrolase 28 (Homo sapiens) (Q96RU2 whole entry, looked up): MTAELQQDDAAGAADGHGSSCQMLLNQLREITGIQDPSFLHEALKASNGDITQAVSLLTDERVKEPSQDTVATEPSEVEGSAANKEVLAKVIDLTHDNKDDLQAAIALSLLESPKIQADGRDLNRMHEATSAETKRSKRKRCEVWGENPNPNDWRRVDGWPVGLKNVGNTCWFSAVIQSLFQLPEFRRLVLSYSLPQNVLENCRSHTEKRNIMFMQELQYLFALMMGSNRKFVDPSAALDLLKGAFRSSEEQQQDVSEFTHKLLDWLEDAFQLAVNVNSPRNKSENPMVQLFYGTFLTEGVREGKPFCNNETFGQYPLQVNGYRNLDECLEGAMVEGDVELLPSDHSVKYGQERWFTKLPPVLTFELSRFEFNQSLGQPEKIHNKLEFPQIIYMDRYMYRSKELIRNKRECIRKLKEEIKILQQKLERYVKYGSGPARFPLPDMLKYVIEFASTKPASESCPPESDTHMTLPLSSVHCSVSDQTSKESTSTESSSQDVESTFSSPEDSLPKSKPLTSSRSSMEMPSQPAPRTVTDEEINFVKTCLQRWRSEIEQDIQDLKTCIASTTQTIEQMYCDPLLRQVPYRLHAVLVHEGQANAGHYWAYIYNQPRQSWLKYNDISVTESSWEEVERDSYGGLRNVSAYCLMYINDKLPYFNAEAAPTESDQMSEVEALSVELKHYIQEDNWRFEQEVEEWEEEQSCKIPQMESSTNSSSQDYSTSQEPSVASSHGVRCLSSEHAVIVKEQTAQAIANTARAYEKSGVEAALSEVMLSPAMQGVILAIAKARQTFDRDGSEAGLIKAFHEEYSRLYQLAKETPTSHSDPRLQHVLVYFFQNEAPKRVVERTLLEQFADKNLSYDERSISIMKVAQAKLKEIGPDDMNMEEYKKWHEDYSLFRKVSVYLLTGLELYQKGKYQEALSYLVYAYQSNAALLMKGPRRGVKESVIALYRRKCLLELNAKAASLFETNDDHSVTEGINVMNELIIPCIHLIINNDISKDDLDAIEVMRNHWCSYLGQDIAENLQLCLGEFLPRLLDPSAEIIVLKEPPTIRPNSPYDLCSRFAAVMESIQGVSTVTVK
row,SMILES,inhibition
1,O=C1CO[C@H]2CN(Cc3ncc[nH]3)C[C@H]2N1c1ccccc1,19.7% (inactive)
2,Cc1oc(-c2cccc(Cl)c2)nc1Cn1c(=O)n(C(C)C)c(=O)c2ccccc21,-19% (inactive)
3,O=C(CSc1nnc(-c2ccc3c(c2)OCO3)n1-c1ccccc1)OCC(=O)c1ccccc1,14.9% (inactive)
4,CSc1ncccc1C(=O)Nc1ccnn1C(C)c1ccncc1 (stereo not given),-28.1% (inactive)
5,Cc1ccc(NC(=O)NCc2nnnn2-c2ccccc2)cc1C,5.32% (inactive)
6,COc1ccc(CCNC(=O)CSc2cn(CCNC(=O)c3ccccc3C)c3ccccc23)cc1OC,13.1% (inactive)
7,CSc1ncccc1C(=O)OCc1ccc(Br)cc1,76.8% (active)
8,Cc1c(-c2nn3c(-c4ccco4)nnc3s2)cccc1[N+](=O)[O-],33.6% (active)
9,CC(C)CN1[C@H]2CCN(C(=O)c3cnccn3)CC[C@@H]2Oc2ccccc2S1(=O)=O,-3.97% (inactive)
10,Cc1ccc(NC(=O)Cc2sc(Nc3ccc(C)cc3)nc2O)cc1,75.6% (active)
11,CC1=C(C(=O)Nc2ccc(C)cc2C)C(c2cccs2)n2c(nc3ccccc32)N1 (stereo not given),6.45% (inactive)
12,O=C(NCCc1ccc(O)cc1)c1cc(Br)ccc1-n1cnnn1,8.86% (inactive)
13,CN1C(=O)[C@H](Cc2ccccc2)N(C)C(=O)[C@@H]2[C@H]1CCN2C(=O)Nc1cccc(C#N)c1,-9.42% (inactive)
14,CC(C)NC(=O)CN1C(=O)CC(C)Sc2ccc(S(=O)(=O)N3CCCCC3)cc21 (stereo not given),13.7% (inactive)
15,O=C(c1cccnc1)N1CCN(c2cc(-c3ccccc3)[nH]n2)CC1,4.54% (inactive)
16,COc1ccc(C)cc1NC(=O)Cn1c(=O)nc(N(C)c2ccccc2)c2ccccc21,20.4% (inactive)
17,O=C1C(O)=C(c2ccc(O)c(O)c2)C(=O)C(O)=C1c1ccccc1,66.9% (active)
18,O=C(NCCc1ccccc1)c1ccc2c(=O)n(Cc3ccco3)c(=O)n(Cc3cccc([N+](=O)[O-])c3)c2c1,73.4% (active)
19,CCc1ccc(NC(=O)N2C[C@H]3C[C@H]4[C@](C2)(CN(Cc2cccnc2)S4(=O)=O)O3)cc1,1.25% (inactive)
20,O=C(Cc1ccccc1F)N1CCCC(c2[nH]nc3nccnc23)C1 (stereo not given),1.05% (inactive)
21,O=C(c1ccc(N2CCCC2)nn1)N1CCN(c2ccccn2)CC1,2.13% (inactive)
22,O=S(=O)(c1ccc(Cl)cc1)N1CCc2nc[nH]c2C1,-11.8% (inactive)
23,Cc1ccc(NC(=O)Cc2nc(-c3ccccc3)n[nH]2)cc1,-4.45% (inactive)
24,COc1ccc2[nH]c3c(NCCCN4CCOCC4)ncnc3c2c1,-8.4% (inactive)
25,COc1ccccc1NC(=O)CCC(=O)N1CCSc2ccccc21,-4.12% (inactive)

# From PubChem BioAssay AID1645857 (Buhrlage Lab, Dana-Farber Cancer Institute and Novartis …, 2021)
